Source: the supplement of paper PMC4466140

Tests used:
Test in all cases: SPOT peptide array binding signal intensity (averaged, normalized) (arbitrary units (background-subtracted, floor 0; scale differs between SH3 domains)); higher = stronger binding of the SH3 domain to the peptide
AgAbp1 = target: AgAbp1
Summary of the method: (§1)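 Binding signal is given in arbitrary units that differ between domains and is the normalized, background-subtracted spot intensity averaged across replicates. Each GST-SH3 fusion from one of four yeast species was made in E. coli BL21(DE3), purified on glutathione Sepharose and incubated at 10 μg/ml overnight at 4°C on cellulose-bound synthetic 15-mer peptides in which cysteines were replaced by serines. Detection used anti-GST antibody, an HRP anti-mouse secondary and luminol, followed by imaging and Genespotter quantification.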

AgBbc1 = target: AgBbc1
Summary of the method: as §1

AgBem1-D1 = target: AgBem1-D1
Summary of the method: as §1

AgBzz1-D1 = target: AgBzz1-D1
Summary of the method: as §1

AgBzz1-D2 = target: AgBzz1-D2
Summary of the method: as §1

AgCyk3 = target: AgCyk3
Summary of the method: as §1

AgFus1 = target: AgFus1
Summary of the method: as §1

AgHof1 = target: AgHof1
Summary of the method: as §1

AgHse1 = target: AgHse1
Summary of the method: as §1

AgLsb1 = target: AgLsb1
Summary of the method: as §1

AgLsb4 = target: AgLsb4
Summary of the method: as §1

AgMyo5 = target: AgMyo5
Summary of the method: as §1

AgNbp2 = target: AgNbp2
Summary of the method: as §1

AgRvs167 = target: AgRvs167
Summary of the method: as §1

AgSho1 = target: AgSho1
Summary of the method: as §1

AgSla1-D1-D2 = target: AgSla1-D1-D2
Summary of the method: as §1

AgSla1-D3 = target: AgSla1-D3
Summary of the method: as §1

CaAbp1-D1 = target: CaAbp1-D1
Summary of the method: as §1

CaAbp1-D2 = target: CaAbp1-D2
Summary of the method: as §1

CaBbc1 = target: CaBbc1
Summary of the method: as §1

CaBem1-D1 = target: CaBem1-D1
Summary of the method: as §1

CaBzz1-D1 = target: CaBzz1-D1
Summary of the method: as §1

CaBzz1-D2 = target: CaBzz1-D2
Summary of the method: as §1

CaCyk3 = target: CaCyk3
Summary of the method: as §1

CaFus1 = target: CaFus1
Summary of the method: as §1

CaHof1 = target: CaHof1
Summary of the method: as §1

CaHse1 = target: CaHse1
Summary of the method: as §1

CaLsb1 = target: CaLsb1
Summary of the method: as §1

CaLsb4 = target: CaLsb4
Summary of the method: as §1

CaMyo5 = target: CaMyo5
Summary of the method: as §1

CaNbp2 = target: CaNbp2
Summary of the method: as §1

CaRvs167 = target: CaRvs167
Summary of the method: as §1

CaRvs167-3 = target: CaRvs167-3
Summary of the method: as §1

CaSho1 = target: CaSho1
Summary of the method: as §1

CaSla1-D1-D2 = target: CaSla1-D1-D2
Summary of the method: as §1

CaSla1-D3 = target: CaSla1-D3
Summary of the method: as §1

ScAbp1 = target: ScAbp1
Summary of the method: as §1

ScBbc1 = target: ScBbc1
Summary of the method: as §1

ScBem1-D1 = target: ScBem1-D1
Summary of the method: as §1

ScBzz1-D1 = target: ScBzz1-D1
Summary of the method: as §1

ScBzz1-D2 = target: ScBzz1-D2
Summary of the method: as §1

ScCyk3 = target: ScCyk3
Summary of the method: as §1

ScFus1 = target: ScFus1
Summary of the method: as §1

ScHof1 = target: ScHof1
Summary of the method: as §1

ScHse1 = target: ScHse1
Summary of the method: as §1

ScLsb1 = target: ScLsb1
Summary of the method: as §1

ScLsb2 = target: ScLsb2
Summary of the method: as §1

ScLsb3 = target: ScLsb3
Summary of the method: as §1

ScLsb4 = target: ScLsb4
Summary of the method: as §1

ScMyo3 = target: ScMyo3
Summary of the method: as §1

ScMyo5 = target: ScMyo5
Summary of the method: as §1

ScNbp2 = target: ScNbp2
Summary of the method: as §1

ScPex13 = target: ScPex13
Summary of the method: as §1

ScRvs167 = target: ScRvs167
Summary of the method: as §1

ScSho1 = target: ScSho1
Summary of the method: as §1

ScSla1-D1-D2 = target: ScSla1-D1-D2
Summary of the method: as §1

ScSla1-D3 = target: ScSla1-D3
Summary of the method: as §1

SpAbp1-D1 = target: SpAbp1-D1
Summary of the method: as §1

SpBbc1 = target: SpBbc1
Summary of the method: as §1

SpBzz1-D1 = target: SpBzz1-D1
Summary of the method: as §1

SpBzz1-D2 = target: SpBzz1-D2
Summary of the method: as §1

SpCyk3 = target: SpCyk3
Summary of the method: as §1

SpHof1 = target: SpHof1
Summary of the method: as §1

SpHof1-2 = target: SpHof1-2
Summary of the method: as §1

SpHof1-3 = target: SpHof1-3
Summary of the method: as §1

SpHse1 = target: SpHse1
Summary of the method: as §1

SpLsb1 = target: SpLsb1
Summary of the method: as §1

SpLsb4 = target: SpLsb4
Summary of the method: as §1

SpMyo1 = target: SpMyo1
Summary of the method: as §1

SpNbp2 = target: SpNbp2
Summary of the method: as §1

SpPex13 = target: SpPex13
Summary of the method: as §1

SpRvs167 = target: SpRvs167
Summary of the method: as §1

SpSla1-D1-D2 = target: SpSla1-D1-D2
Summary of the method: as §1

SpSla1-D3 = target: SpSla1-D3
Summary of the method: as §1

## VPPVPLPFGIPPFPM
AgAbp1
  SPOT peptide array binding signal intensity: 3
AgBbc1
  SPOT peptide array binding signal intensity: ≤ 0
AgBem1-D1
  SPOT peptide array binding signal intensity: 288
AgBzz1-D1
  SPOT peptide array binding signal intensity: 6
AgBzz1-D2
  SPOT peptide array binding signal intensity: 10
AgCyk3
  SPOT peptide array binding signal intensity: ≤ 0
AgFus1
  SPOT peptide array binding signal intensity: ≤ 0
AgHof1
  SPOT peptide array binding signal intensity: 338
AgHse1
  SPOT peptide array binding signal intensity: 51
AgLsb1
  SPOT peptide array binding signal intensity: 2
AgLsb4
  SPOT peptide array binding signal intensity: ≤ 0
AgMyo5
  SPOT peptide array binding signal intensity: 720
AgNbp2
  SPOT peptide array binding signal intensity: 5
AgRvs167
  SPOT peptide array binding signal intensity: ≤ 0
AgSho1
  SPOT peptide array binding signal intensity: 4
AgSla1-D1-D2
  SPOT peptide array binding signal intensity: 4
AgSla1-D3
  SPOT peptide array binding signal intensity: 5.75
CaAbp1-D1
  SPOT peptide array binding signal intensity: 8
CaAbp1-D2
  SPOT peptide array binding signal intensity: 11
CaBbc1
  SPOT peptide array binding signal intensity: 2.5
CaBem1-D1
  SPOT peptide array binding signal intensity: 20
CaBzz1-D1
  SPOT peptide array binding signal intensity: 32
CaBzz1-D2
  SPOT peptide array binding signal intensity: ≤ 0
CaCyk3
  SPOT peptide array binding signal intensity: 3
CaFus1
  SPOT peptide array binding signal intensity: 102
CaHof1
  SPOT peptide array binding signal intensity: ≤ 0
CaHse1
  SPOT peptide array binding signal intensity: 2.5
CaLsb1
  SPOT peptide array binding signal intensity: 0.25
CaLsb4
  SPOT peptide array binding signal intensity: 27.5
CaMyo5
  SPOT peptide array binding signal intensity: 296
CaNbp2
  SPOT peptide array binding signal intensity: 88.5
CaRvs167
  SPOT peptide array binding signal intensity: 1.33
CaRvs167-3
  SPOT peptide array binding signal intensity: 2.5
CaSho1
  SPOT peptide array binding signal intensity: 25
CaSla1-D1-D2
  SPOT peptide array binding signal intensity: 34
CaSla1-D3
  SPOT peptide array binding signal intensity: 25.8
ScAbp1
  SPOT peptide array binding signal intensity: ≤ 0
ScBbc1
  SPOT peptide array binding signal intensity: ≤ 0
ScBem1-D1
  SPOT peptide array binding signal intensity: 1
ScBzz1-D1
  SPOT peptide array binding signal intensity: ≤ 0
ScBzz1-D2
  SPOT peptide array binding signal intensity: 2.5
ScCyk3
  SPOT peptide array binding signal intensity: 2.5
ScFus1
  SPOT peptide array binding signal intensity: ≤ 0
ScHof1
  SPOT peptide array binding signal intensity: 144
ScHse1
  SPOT peptide array binding signal intensity: 47
ScLsb1
  SPOT peptide array binding signal intensity: 0.75
ScLsb2
  SPOT peptide array binding signal intensity: ≤ 0
ScLsb3
  SPOT peptide array binding signal intensity: 6.5
ScLsb4
  SPOT peptide array binding signal intensity: ≤ 0
ScMyo3
  SPOT peptide array binding signal intensity: 867
ScMyo5
  SPOT peptide array binding signal intensity: 308
ScNbp2
  SPOT peptide array binding signal intensity: 23
ScPex13
  SPOT peptide array binding signal intensity: 772
ScRvs167
  SPOT peptide array binding signal intensity: 0.333
ScSho1
  SPOT peptide array binding signal intensity: 41
ScSla1-D1-D2
  SPOT peptide array binding signal intensity: ≤ 0
ScSla1-D3
  SPOT peptide array binding signal intensity: 7.5
SpAbp1-D1
  SPOT peptide array binding signal intensity: 2
SpBbc1
  SPOT peptide array binding signal intensity: 1.5
SpBzz1-D1
  SPOT peptide array binding signal intensity: 236
SpBzz1-D2
  SPOT peptide array binding signal intensity: 1.5
SpCyk3
  SPOT peptide array binding signal intensity: 1
SpHof1
  SPOT peptide array binding signal intensity: 4
SpHof1-2
  SPOT peptide array binding signal intensity: 9.5
SpHof1-3
  SPOT peptide array binding signal intensity: 7
SpHse1
  SPOT peptide array binding signal intensity: 70.8
SpLsb1
  SPOT peptide array binding signal intensity: ≤ 0
SpLsb4
  SPOT peptide array binding signal intensity: 51.5
SpMyo1
  SPOT peptide array binding signal intensity: 775
SpNbp2
  SPOT peptide array binding signal intensity: 7
SpPex13
  SPOT peptide array binding signal intensity: 9.5
SpRvs167
  SPOT peptide array binding signal intensity: 24.5
SpSla1-D1-D2
  SPOT peptide array binding signal intensity: 3
SpSla1-D3
  SPOT peptide array binding signal intensity: 6
